For eight molecules, outcome and AC50 results are on record in PubChem BioAssay (EPA / NIEHS).

Experiment [1] deals with Estrogen receptor (Homo sapiens) (UniProt P03372). Nature of the experiment: ATG_ERa_TRANS: Attagene TRANS-FACTORIAL HepG2 Assay for human Estrogen Receptor alpha (ERa) (AID 2282970; active means hit-call score of the fitted dose curve at least 0.9, where 1 is the maximum). The settings on record: HepG2 Attagene TRANS ERa GAL4 reporter, mRNA. The gist of the method: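 After 24 h of compound treatment, RNA from HepG2 cells bearing transfected GAL4-UAS reporter constructs is converted to cDNA, amplified and fluorescently labelled. Capillary electrophoresis resolves the ERa-linked reporter; DMSO serves as negative control.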
Chain of Estrogen receptor (Homo sapiens) (P03372 whole entry, looked up, the tested form may be a part): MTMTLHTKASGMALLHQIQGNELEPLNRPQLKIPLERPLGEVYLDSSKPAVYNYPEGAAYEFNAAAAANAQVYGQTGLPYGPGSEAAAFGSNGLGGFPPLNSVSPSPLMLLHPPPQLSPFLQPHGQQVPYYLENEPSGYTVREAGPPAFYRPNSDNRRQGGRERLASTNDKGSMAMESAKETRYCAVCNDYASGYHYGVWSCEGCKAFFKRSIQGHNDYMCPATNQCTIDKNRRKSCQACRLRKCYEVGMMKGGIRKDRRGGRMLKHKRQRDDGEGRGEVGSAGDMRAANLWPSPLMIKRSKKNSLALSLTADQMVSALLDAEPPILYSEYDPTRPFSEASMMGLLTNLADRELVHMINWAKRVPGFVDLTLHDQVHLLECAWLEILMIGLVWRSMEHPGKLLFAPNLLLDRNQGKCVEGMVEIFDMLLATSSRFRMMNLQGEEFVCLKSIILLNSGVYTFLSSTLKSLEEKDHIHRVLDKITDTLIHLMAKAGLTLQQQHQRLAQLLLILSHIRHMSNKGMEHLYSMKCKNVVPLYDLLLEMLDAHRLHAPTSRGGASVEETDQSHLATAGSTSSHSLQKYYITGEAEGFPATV

The nature of experiment [2]: BSK_3C_Vis: BioMAP Diversity Plus: 3C Assay for Morphology Visualization (AID 2283025).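 Further: fitted both ways so gain or loss versus DMSO counts.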 The settings on record: primary human endothelial cells (HUVEC). The gist of the method:
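Human umbilical vein endothelial cells in the 3C system were imaged by light microscopy 24 h after chemical dosing to record cell morphology. Activity was fitted bidirectionally against DMSO as negative control and baseline; the endpoint serves as a background control.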

Read-out in experiment [3]: Transforming growth factor beta 1 (TGFb1), TGFB1 (gene 7040)
Nature of the experiment: BSK_BE3C_TGFb1: BioMAP Diversity Plus: BE3C Assay for Transforming growth factor beta 1 (TGFb1) Biomarker Activity (AID 2283036). The settings on record: primary human bronchial epithelial cells; actives raise or lower the signal. In outline:
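Human primary bronchial epithelial cells (BE3C system) were dosed with chemical and TGF-b1 levels measured by ELISA at 24 h. Activity was fitted bidirectionally relative to DMSO negative control as baseline.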

Read-out in experiment [4]: Transforming growth factor beta 1 (TGFb1), TGFB1 (gene 7040)
Nature of the experiment: BSK_KF3CT_TGFb1: BioMAP Diversity Plus: KF3CT Assay for Transforming growth factor beta 1 (TGFb1) Biomarker Activity (AID 2283072). The settings on record: primary human keratinocytes with fibroblasts; actives raise or lower the signal. The gist of the method: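 Human keratinocyte plus foreskin fibroblast primary co-culture, dosed with chemical for 24 h. TGF-b1 quantified by ELISA. Activity fitted bidirectionally against DMSO negative control as baseline.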

Read-out in experiment [5]: E-selectin (Homo sapiens) (UniProt P16581)
Nature of the experiment: BSK_LPS_Eselectin: BioMAP Diversity Plus: LPS Assay for Eselectin Biomarker Activity (AID 2283077). The settings on record: primary human HUVEC with PBMC; actives raise or lower the signal. In outline: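 ELISA readout of E-selectin, 24 h post-dose, HUVEC + PBMC co-culture (LPS system). Gain or loss of signal vs DMSO baseline, bidirectional fit.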

The nature of experiment [6]: BSK_LPS_SRB: Viability Assessment in the BioMAP Diversity Plus: LPS Assay (AID 2283079).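 Further: total protein by sulforhodamine B absorbance as a cytotoxicity measure; measured one day after compound addition; fitted in both directions against DMSO so loss or gain of signal counts.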 The settings on record: primary human HUVEC with PBMC. In outline: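 HUVEC + PBMC co-culture, LPS-stimulated; compound 24 h. 10% TCA fix, 0.1% SRB stain, A560. Bidirectional fit vs DMSO.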
Read-out in experiment [7]: Monocyte Chemoattractant Protein-1 (MCP1), CCL2 (gene 6347)
Nature of the experiment: BSK_LPS_MCP1: BioMAP Diversity Plus: LPS Assay for Monocyte Chemoattractant Protein-1 (MCP1) Biomarker Activity (AID 2283081). The settings on record: primary human HUVEC with PBMC; actives raise or lower the signal. The gist of the method:
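ELISA read-out of MCP-1 after 24 h chemical dosing of a human umbilical vein endothelial cell/peripheral blood mononuclear cell co-culture stimulated with LPS. Gain or loss of signal fitted relative to DMSO controls.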

Read-out in experiment [8]: Macrophage colony-stimulating factor (MCSF), CSF1 (gene 1435)
The experiment in a line: BSK_LPS_MCSF: BioMAP Diversity Plus: LPS Assay for Macrophage colony-stimulating factor (MCSF) Biomarker Activity (AID 2283083). The settings on record: primary human HUVEC with PBMC; actives raise or lower the signal. The gist of the method:
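HUVEC + PBMC co-culture (human primary), 24 h post-dose; M-CSF by ELISA; gain/loss of signal fitted bidirectionally vs DMSO baseline.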

Read-out in experiment [9]: Tissue Factor, F3 (gene 2152)
The experiment in a line: BSK_LPS_TissueFactor: BioMAP Diversity Plus: LPS Assay for Tissue Factor Biomarker Activity (AID 2283084). The settings on record: primary human HUVEC with PBMC; actives raise or lower the signal. The gist of the method: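 HUVEC/PBMC co-culture, LPS-activated; CD142 ELISA read 24 h post-dose; bidirectional curve fit vs DMSO negative control.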

Read-out in experiment [10]: Vascular cell adhesion molecule 1 (VCAM1), VCAM1 (gene 7412)
The experiment in a line: BSK_LPS_VCAM1: BioMAP Diversity Plus: LPS Assay for Vascular cell adhesion molecule 1 (VCAM1) Biomarker Activity (AID 2283086). The settings on record: primary human HUVEC with PBMC; actives raise or lower the signal. In outline: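 Human umbilical vein endothelial cells co-cultured with peripheral blood mononuclear cells under LPS stimulation were exposed to test chemical for 24 h. VCAM-1 levels were then measured by ELISA, with bidirectional curve fitting relative to DMSO as negative control and baseline.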

Read-out in experiment [11]: CD38, CD38 (gene 952)
Nature of the experiment: BSK_SAg_CD38: BioMAP Diversity Plus: SAg Assay for CD38 Biomarker Activity (AID 2283087). The settings on record: primary human HUVEC with PBMC; actives raise or lower the signal. The gist of the method:
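Fluorescence ELISA of cell-surface CD38 served as the read-out, with either increase or decrease fitted against DMSO controls. Cells were a human umbilical vein endothelium plus PBMC co-culture under SEB/TSST-1 stimulation, measured 24 h after dosing.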

Read-out in experiment [12]: CD40, CD40 (gene 958)
Nature of the experiment: BSK_SAg_CD40: BioMAP Diversity Plus: SAg Assay for CD40 Biomarker Activity (AID 2283088). The settings on record: primary human HUVEC with PBMC; actives raise or lower the signal. The gist of the method:
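HUVEC/PBMC co-culture, 24 h post-dose; CD40 by ELISA, fluorescence intensity; bidirectional fit vs DMSO negative control.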

Read-out in experiment [13]: CD69, CD69 (gene 969)
Nature of the experiment: BSK_SAg_CD69: BioMAP Diversity Plus: SAg Assay for CD69 Biomarker Activity (AID 2283089). The settings on record: primary human HUVEC with PBMC; actives raise or lower the signal. In outline:
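Primary human vascular co-culture (umbilical vein endothelium with peripheral blood mononuclear cells) exposed to test chemical for 24 h. CD69 levels quantified by fluorescence ELISA; DMSO served as negative control for bidirectional fitting.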

Read-out in experiment [14]: E-selectin (Homo sapiens) (UniProt P16581)
Nature of the experiment: BSK_SAg_Eselectin: BioMAP Diversity Plus: SAg Assay for Eselectin Biomarker Activity (AID 2283091). The settings on record: primary human HUVEC with PBMC; actives raise or lower the signal. In outline: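 E-selectin ELISA readout at 24 h post-dosing in human umbilical vein endothelial cell/PBMC co-culture; gain or loss of signal fitted relative to DMSO baseline.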

Read-out in experiment [15]: Monokine induced gamma interferon (MIG), CXCL9 (gene 4283)
Nature of the experiment: BSK_SAg_MIG: BioMAP Diversity Plus: SAg Assay for Monokine induced gamma interferon (MIG) Biomarker Activity (AID 2283092). The settings on record: primary human HUVEC with PBMC; actives raise or lower the signal. The gist of the method:
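Endothelial cells and PBMC were co-cultured, exposed to test chemicals, and sampled 24 h later. MIG was measured by ELISA, and responses were fitted in both directions relative to DMSO.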

Read-out in experiment [16]: Interleukin-8 (IL8), CXCL8 (gene 3576)
Nature of the experiment: BSK_SAg_IL8: BioMAP Diversity Plus: SAg Assay for Interleukin-8 (IL8) Biomarker Activity (AID 2283094). The settings on record: primary human HUVEC with PBMC; actives raise or lower the signal. In outline:
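Human umbilical vein endothelial cells co-cultured with peripheral blood mononuclear cells; IL-8 measured by ELISA 24 h after chemical dosing. Bidirectional concentration-response fitting used DMSO as negative control and activity baseline.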

Experiment [17] is described as follows: BSK_SAg_Proliferation: Cell Proliferation Assessment in the BioMAP Diversity Plus: SAg Assay (AID 2283095).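 Further: relative cell number as total protein by SRB absorbance in sub-confluent culture.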 The settings on record: primary human HUVEC with PBMC. In outline: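 Human umbilical vein endothelial cells co-cultured with peripheral blood mononuclear cells; total protein measured by sulforhodamine B staining (0.1% SRB after 10% TCA fixation), absorbance at 560 nm, at 96 h. Bidirectional fit against DMSO baseline.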

Experiment [18] in a line: BSK_SAg_SRB: Viability Assessment in the BioMAP Diversity Plus: SAg Assay (AID 2283096).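 Further: cells read one day after compound addition; hits may be either gain or loss of signal compared with DMSO.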 The settings on record: primary human HUVEC with PBMC. The gist of the method:
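Human umbilical vein endothelial cells co-cultured with PBMC, read 24 h after compound dosing. Total protein measured by sulforhodamine B staining (0.1% SRB after 10% TCA fixation, absorbance 560 nm); bidirectional fit versus DMSO baseline.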

Experiment [19] has as its target human RAR-related Orphan Receptor gamma (RORg), RORC (gene 6097) (UniProt P51449). Nature of the experiment: ATG_RORg_TRANS: Attagene TRANS-FACTORIAL HepG2 Assay for human RAR-related Orphan Receptor gamma (RORg) (AID 2283011; active means hit-call score of the fitted dose curve at least 0.9, where 1 is the maximum). In outline: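 Transient MRTU transfection of HepG2 (TRANS format, exogenous NR-Gal4 chimera). 24 h dosing. Total RNA → oligo(dT) RT → PCR → 6-FAM labelling → HpaI cut → CE. Gain vs DMSO.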

Experiment [20] addresses human Thyroid Receptor alpha (THRa1), THRA (gene 7067) (UniProt P10827). Nature of the experiment: ATG_THRa1_TRANS: Attagene TRANS-FACTORIAL HepG2 Assay for human Thyroid Receptor alpha (THRa1) (AID 2283014; active means hit-call score of the fitted dose curve at least 0.9, where 1 is the maximum). In outline:
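Transient HepG2 transfection, NR-Gal4 chimera driving GAL4-UAS reporters; 24 h compound exposure; total RNA, oligo(dT) RT, PCR, fluorescent primer extension, capillary electrophoresis. Upward direction vs DMSO control.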

Records with an inconclusive call do not appear. Active and inactive are the calls of the source. How the source made its calls, unless noted: active means hit-call score of the fitted dose curve at least 0.9, where 1 is the maximum; inactive means score below 0.9.

Chain of human RAR-related Orphan Receptor gamma (RORg), RORC (gene 6097) (P51449 whole entry, looked up, the tested form may be a part): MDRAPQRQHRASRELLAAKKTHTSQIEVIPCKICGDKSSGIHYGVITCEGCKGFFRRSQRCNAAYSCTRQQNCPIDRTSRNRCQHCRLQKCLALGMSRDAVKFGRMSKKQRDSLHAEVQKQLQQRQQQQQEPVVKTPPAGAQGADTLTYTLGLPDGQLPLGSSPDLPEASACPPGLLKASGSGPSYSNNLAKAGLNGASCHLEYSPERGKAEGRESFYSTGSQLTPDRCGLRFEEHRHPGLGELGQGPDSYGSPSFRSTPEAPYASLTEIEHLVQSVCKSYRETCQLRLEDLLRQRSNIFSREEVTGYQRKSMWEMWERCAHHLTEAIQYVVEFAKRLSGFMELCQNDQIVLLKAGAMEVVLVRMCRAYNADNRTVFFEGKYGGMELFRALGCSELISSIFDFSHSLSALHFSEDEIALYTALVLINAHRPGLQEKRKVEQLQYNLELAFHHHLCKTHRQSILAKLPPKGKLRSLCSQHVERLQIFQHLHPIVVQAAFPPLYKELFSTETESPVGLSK
Chain of E-selectin (Homo sapiens) (P16581 whole entry, looked up): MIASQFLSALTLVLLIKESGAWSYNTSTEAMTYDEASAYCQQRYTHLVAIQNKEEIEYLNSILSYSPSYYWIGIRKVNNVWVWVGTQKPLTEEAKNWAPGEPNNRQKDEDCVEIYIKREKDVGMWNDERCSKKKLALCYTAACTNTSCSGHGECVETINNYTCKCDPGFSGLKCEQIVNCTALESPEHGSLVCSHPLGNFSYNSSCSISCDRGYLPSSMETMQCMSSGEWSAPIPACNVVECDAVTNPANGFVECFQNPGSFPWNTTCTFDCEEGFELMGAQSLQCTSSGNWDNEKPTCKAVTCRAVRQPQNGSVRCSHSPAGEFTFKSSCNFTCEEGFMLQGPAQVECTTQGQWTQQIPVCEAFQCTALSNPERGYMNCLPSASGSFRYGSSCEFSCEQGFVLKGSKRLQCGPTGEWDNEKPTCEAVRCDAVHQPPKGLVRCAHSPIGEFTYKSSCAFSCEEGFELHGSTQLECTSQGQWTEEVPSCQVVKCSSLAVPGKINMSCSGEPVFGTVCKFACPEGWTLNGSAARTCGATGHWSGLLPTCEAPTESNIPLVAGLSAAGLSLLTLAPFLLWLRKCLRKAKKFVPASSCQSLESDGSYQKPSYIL
Chain of human Thyroid Receptor alpha (THRa1), THRA (gene 7067) (P10827 whole entry, looked up, the tested form may be a part): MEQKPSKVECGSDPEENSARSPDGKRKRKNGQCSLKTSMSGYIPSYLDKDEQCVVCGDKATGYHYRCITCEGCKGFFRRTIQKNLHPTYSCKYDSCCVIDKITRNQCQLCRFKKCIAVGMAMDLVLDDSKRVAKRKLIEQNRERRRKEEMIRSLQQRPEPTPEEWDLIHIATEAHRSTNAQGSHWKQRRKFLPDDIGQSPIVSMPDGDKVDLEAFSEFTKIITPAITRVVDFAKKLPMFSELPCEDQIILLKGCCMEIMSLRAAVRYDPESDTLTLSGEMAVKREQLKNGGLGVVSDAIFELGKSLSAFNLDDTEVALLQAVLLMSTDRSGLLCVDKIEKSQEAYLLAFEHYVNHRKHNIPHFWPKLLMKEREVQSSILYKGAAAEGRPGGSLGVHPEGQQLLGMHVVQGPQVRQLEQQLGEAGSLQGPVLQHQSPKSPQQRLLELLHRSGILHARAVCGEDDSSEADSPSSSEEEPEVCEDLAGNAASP

As to `CN(N=O)c1ccccc1`, in experiment [1], the molecule was classed as inactive.

With `C=CCN(CC=C)C(=O)C(Cl)Cl`, the outcome in experiment [2], in [3], in experiment [4], in experiment [5], in experiment [6] and in experiment [7] was inactive. Besides, the outcome in [8], in experiment [9], in experiment [10], in experiment [11], in experiment [12] and in [13] was inactive. Also, the outcome in experiment [14], in experiment [15], in [16], in [17] and in [18] was inactive.

In the case of `CCc1cc(C)cc(CC)c1-c1c(OC(=O)C(C)(C)C)n2n(c1=O)CCOCC2`, the outcome in experiment [19], in experiment [2], in experiment [3], in [5], in [6] and in experiment [7] was inactive. Besides, the outcome in [8], in experiment [9], in [11], in experiment [12], in experiment [13] and in experiment [14] was inactive. In addition, the result in experiment [15], in experiment [16], in [17] and in experiment [18] was inactive. Further, the AC50 was 20 µM (active) in experiment [4] and 3.97 µM (active) in experiment [10].

Turning to `COC(=O)COc1ccc(Cl)cc1Cl`, in [19], the molecule was classed as inactive.

Regarding `C[N+](C)=CCl`, the call in experiment [1] and in experiment [20] was inactive.

In the case of `CC1CCCC1.[C-]#[O+].[C-]#[O+].[C-]#[O+].[Mn]`, the molecule was called inactive in experiment [20].

Regarding `ClCC(Cl)Cl`, the result in [19] was inactive.

For `Clc1ccc(-c2ccccc2)cc1`, in [1], the half-maximal activity concentration (AC50) was 36.8 µM (active). Also, the result in experiment [2], in experiment [3], in experiment [4], in [5], in experiment [6] and in experiment [7] was inactive. Further, the outcome in [8], in experiment [9], in experiment [10], in experiment [11], in experiment [12] and in [13] was inactive. Moreover, the result in [14], in [15], in [16], in [17] and in [18] was inactive.

As usually defined, the AC50 is the concentration at which the activity in the assay is half-maximal.
